Data: the supplement of paper PMC6555819

Legend:
Assay in all cases: PBM binding z-score (relative to random genomic background probes); higher = stronger binding; sequences stand for … in GC…GCGATTGACAGCGTAGAATGAAGG
[1] = test system: PPARg:RXRa DBDmut IVT, anti-RXR (DBD mutation: RXRa K156A/R161A, NR concentration 270 nM, RXRa partner concentration 90 nM)
Summary of the method: (§1)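 Binding z-scores were set against random background probes. The data came from custom Agilent 4×180K protein-binding microarrays carrying double-stranded probes with 34-nt variable regions, incubated 1 h with ligand-free nuclear receptor dimers. Partner-specific antibodies detected binding, and scanned fluorescence was regression-normalized.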

[2] = test system: PPARg:RXRa IVT, anti-PPARg (NR concentration 270 nM, RXRa partner concentration 90 nM)
Summary of the method: as §1

[3] = test system: PPARg DBDmut:RXRa IVT, anti-PPARg (DBD mutation: PPARg1 K132A/R137A, NR concentration 270 nM, RXRa partner concentration 90 nM)
Summary of the method: as §1

[4] = test system: PPARg DBDmut IVT, anti-PPARg (DBD mutation: PPARg1 K132A/R137A, NR concentration 270 nM)
Summary of the method: as §1

[5] = test system: PPARg homodimer (NR concentration 180 nM)
Summary of the method: as §1

[6] = test system: PXR:RXRa (NR concentration 270 nM, RXRa partner concentration 90 nM)
Summary of the method: as §1

[7] = test system: PXR homodimer (NR concentration 270 nM)
Summary of the method: as §1

[8] = test system: RARa:RXR (NR concentration 270 nM, RXRa partner concentration 90 nM)
Summary of the method: as §1

[9] = test system: RARa homodimer (NR concentration 270 nM)
Summary of the method: as §1

[10] = test system: RARb:RXRa (NR concentration 270 nM, RXRa partner concentration 90 nM)
Summary of the method: as §1

Sequence	PBM binding z-score [1]	PBM binding z-score [2]	PBM binding z-score [3]	PBM binding z-score [4]	PBM binding z-score [5]	PBM binding z-score [6]	PBM binding z-score [7]	PBM binding z-score [8]	PBM binding z-score [9]	PBM binding z-score [10]
AGAATGAGGTTACCAAAGATCAGGGATACGCTTG	3.77	3.44	1.54	0.614	0.494	1.38	-0.284	2.04	0.01	1.98
CCTACTGGGCCATTCAGATGTCATTGATCATATG	4.47	3.44	-0.00111	0.0316	0.0941	-0.564	-0.799	-0.682	-0.198	0.127
GCTCGGAGGGCAAGGTCAGAGCTTTGTCCGTAGA	0.731	1.11	-2.58	-1.43	2.03	2.07	-0.437	2.52	-0.775	3.76
CGTCCAAGGTCAGAGAGGTCAATGAATGCCGAGT	3.1	3.52	-0.295	-0.854	5.37	6.76	13.7	6.55	3.02	5.17
ACAGACAGGGGATGAAGGTAACTCAGGCTATCAT	-0.0159	0.23	0.918	0.962	0.411	0.126	0.556	-0.0712	0.0686	0.299
TAGCCTAGGTCATTGGGCCCGTATAGTACGCATC	1.78	3.02	0.545	-0.654	0.54	1.75	0.165	2	-0.326	3.74
TCTTGTAGATCAATAGAGGTTAACAAAGTGCGCT	1.65	1.38	0.608	1.56	0.466	3.82	0.45	2	0.875	1.02
ATCTCTAGGCAACAAGTTCAGTGAAAGAGAGGAC	0.952	0.456	0.856	0.154	0.297	0.875	1.52	0.335	0.376	1.32
TCTTGTAGATCAAGCAGGTTAAAAAAGCCTGAGT	1.71	0.721	0.175	0.427	0.249	0.876	0.157	0.523	0.0055	0.189
TGAATGAGGTTATAAGATCAGGGCACGTTGCAAA	1.2	2.64	0.65	0.308	0.364	1.19	-0.152	1.77	0.42	1.48
TCTCGGAGGAGACGAAAGGTCAGAGCTCGACATC	0.912	1.49	-0.00299	-0.844	3.1	3.44	-0.0245	4.57	1.35	3.44
TCTTGTAGATCAAAGATTAAGAAAGCCGAAGCCT	1.71	0.407	0.363	0.404	-0.224	0.137	-0.525	0.257	0.694	-0.16
